In PubChem BioAssay (NCI):
Compounds without any hit were thinned out: in the full panel of roughly 83,000, 20% have a hit.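 Results are percent growth after 48 hours of single-concentration exposure. 100 means growth as in untreated cells, lower positive values show inhibition; negative values down to -100 show cell death.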 A number with no mark means an inactive call. Calls of active or inactive are those of the source. How the source made its calls: active means growth percent below 10; inactive means the rest.

Key:
Test in all cases: NCI-60 one-dose screen, 48 h (100 = growth as untreated, 0 = no growth, -100 = all killed)
Conditions in all cases: 10 µM unless noted
NCI-H23 lung = tested on: NCI-H23 lung
NCI-H226 lung = tested on: NCI-H226 lung
NCI-H322M lung = tested on: NCI-H322M lung
HOP-62 NSCLC = tested on: HOP-62 NSCLC
NCI-H460 lung = tested on: NCI-H460 lung
HOP-92 NSCLC = tested on: HOP-92 NSCLC
NCI-H522 lung = tested on: NCI-H522 lung
A549/ATCC NSCLC = tested on: A549/ATCC NSCLC
786-0 renal = tested on: 786-0 renal
COLO 205 colon = tested on: COLO 205 colon
DU-145 prostate = tested on: DU-145 prostate
K-562 leukemia = tested on: K-562 leukemia
MALME-3M melanoma = tested on: MALME-3M melanoma
MDA-MB-231 breast = tested on: MDA-MB-231 breast
SF-268 CNS = tested on: SF-268 CNS
SF-295 CNS = tested on: SF-295 CNS
SF-539 CNS = tested on: SF-539 CNS
UACC-257 melanoma = tested on: UACC-257 melanoma
M14 melanoma = tested on: M14 melanoma
RXF 393 renal = tested on: RXF 393 renal

Structure (SMILES)	growth (NCI-H23 lung)	growth (NCI-H226 lung)	growth (NCI-H322M lung)	growth (HOP-62 NSCLC)	growth (NCI-H460 lung)	growth (HOP-92 NSCLC)	growth (NCI-H522 lung)	growth (A549/ATCC NSCLC)	growth (786-0 renal)	growth (COLO 205 colon)	growth (DU-145 prostate)	growth (K-562 leukemia)	growth (MALME-3M melanoma)	growth (MDA-MB-231 breast)	growth (SF-268 CNS)	growth (SF-295 CNS)	growth (SF-539 CNS)	growth (UACC-257 melanoma)	growth (M14 melanoma)	growth (RXF 393 renal)
COc1ccc(Cn2nc(-c3ccccc3)c3c2CCc2cnoc2-3)cc1	60.3%	105%	101%	83.5%	80.5%	61.1%	70.3%	69.4%	79.4%	88.6%	96.9%	36.3%	109%	55.6%	81%	59.5%	85.4%	90.9%	89.2%	
Cn1c2c(Cl)c(Cl)ccc2c2cc(N)[nH]c(=O)c21	76.2%	59.2%	103%	51.3%	81.9%	29.9%	92.4%	15.1%	70.2%	92.1%	84.2%		102%	68.5%	80.9%	53.7%	82.8%	97.9%		
O=C(N/N=C/c1cccc(O)c1)c1ccccc1Nc1cccc(C(F)(F)F)c1	96.4%	76.7%	77.9%	73%	102%	63%	90.3%	29.1%	43.5%	117%	88.7%		76.3%	73.8%	69.5%	52.2%	103%	64.9%	58.8%	
CN1CCN(CCCOc2ccc3ncnc(Nc4ccc(Oc5cccc(C(F)(F)F)c5)c(Cl)c4)c3c2)CC1	44.4%	85.6%	11.3%	1.07% (active)	-66.9% (active)	29.4%	-3.31% (active)	21.5%	-81% (active)	-51.8% (active)	-8.56% (active)	-13.1% (active)	-90.2% (active)	-74.6% (active)	28.1%	-64.7% (active)	-89.3% (active)	-53.5% (active)	-62.8% (active)	
O=C(Nc1ccccc1)Oc1ccccc1-c1ccccc1	97.7%	93.3%	105%	74.9%	99.7%	94.7%	83.7%	73.8%	93.5%	96%	105%		95%	109%	96.2%	97.4%	105%	80.8%	85.2%	
C=C(C)[C@@H]1CC[C@]2(C(=O)NCCCN(CCC#N)CCC#N)CC[C@]3(C)[C@H](CC[C@@H]4[C@@]5(C)CCC(=O)C(C)(C)[C@@H]5CC[C@]43C)[C@@H]12	109%	102%	104%	105%	104%	82.4%	93.5%	91.2%	94.2%	111%	105%		105%	103%	94.6%	99.8%	94.2%	91.4%	99%	
Cc1ccc(S(=O)(=O)Nc2ccc(Cl)cc2)cc1	91.6%	96.6%	94%	98.4%	105%	86.9%	104%	94%	100%		118%	97.6%	100%	86.6%	107%	91.2%	104%	105%	103%	103%
CCN(CCNc1cc(OC)cc2cccnc12)CCc1ccccc1	78.1%	86.2%	108%	64.9%	86%	77.2%	63.7%	74.4%	87.2%	68.8%	101%		108%	70.7%	84%	83.5%	97.6%	77.8%	93.4%	
COc1cc2nnn3c4ncccc4c(N=O)c3c2cc1OC	112%	97%	78.6%	106%	84.9%	-12% (active)	-34.3% (active)	95.2%	48.2%	102%	102%		91.2%	78.6%	30.3%	111%	98.6%	76.1%	104%	
O=C(Nc1nc2ccc(C(=O)N3CCN(c4ccc(Cl)c(Cl)c4)CC3)cc2s1)c1ccc(NCCc2ccccc2)c([N+](=O)[O-])c1	93.3%	87.8%	95.5%	96.6%	110%	91.7%	75.9%	97.9%	107%		101%	84.2%	86.8%	86.2%	97%	96.4%	101%	99.4%	98.5%	
Clc1cc(Cl)cc(N2N=C(c3cccc(Nc4ccncc4)c3)CC2c2ccc(Br)cc2)c1 (stereo not drawn)	64.4%	85.7%	73.1%	33.7%	-81.8% (active)	65.8%	69.7%	19.1%	105%		35.2%	1.66% (active)	23.7%	57.1%	77.1%	36.9%	76.6%	79.4%	108%	
Cn1ncc2c(Nc3ccccc3Cl)nc(Cl)nc21	100%	88.4%	87.3%	98.2%	114%	72.8%	40.5%	103%	103%		139%		122%	87%	114%	103%	102%	128%		
COc1ccc(Cc2nc3cc(OC)c(OC)cc3c(=O)[nH]2)cc1	59.6%	98%	167%	140%	89.4%	108%	52.1%	-5.67% (active)	86.9%		39.5%	115%	273%	73.3%	30.5%	65.3%	100%	4.95% (active)	48.8%	
CC[C@H](CC[C@@H](C)[C@H]1CC[C@H]2[C@@H]3CC=C4C[C@@H](OCCc5nn[nH]n5)CC[C@]4(C)[C@H]3CC[C@]12C)C(C)C	97.7%	110%	101%	98.4%	109%	147%	82.9%	93.7%	101%		101%	92.4%	108%	117%	100%	98.1%	103%	103%	108%	129%
CCCCCCOc1ccc(C(=N)N(CCCC)CCCC)c2ccccc12	-94.6% (active)	-70.5% (active)	-93.6% (active)	-89% (active)	-57.7% (active)	-81.7% (active)	-84.6% (active)	-83.1% (active)	-94% (active)		-92.4% (active)	-42.3% (active)	-82.7% (active)	-89.7% (active)	-84.4% (active)	-89.1% (active)	-92.8% (active)	-85.5% (active)	-96.1% (active)	-94.5% (active)
Clc1nc(Cl)c2ncn(CC3(Cn4cnc5c(Cl)nc(Cl)nc54)COC3)c2n1	-70.2% (active)	-81.3% (active)	-100% (active)	-82.3% (active)	-65.5% (active)	-91.9% (active)	-89.1% (active)	-77% (active)	-98.7% (active)		-100% (active)	-70.4% (active)	-69.8% (active)	-88.9% (active)	-73.7% (active)	-83.6% (active)	-93.4% (active)	-90.9% (active)	-92.7% (active)	
COc1ccc(/C=C/c2n[nH]c3ccc(N4CCOC4=O)cc23)cc1	12.4%	6.06% (active)	8.47% (active)	-1.37% (active)	1.61% (active)	-8.15% (active)	51.3%	1.87% (active)	11.3%	-17.4% (active)	14.7%		59.9%	14.6%	13%	32.8%	-1.43% (active)	38.4%	26.9%	
